Measured values: PubChem BioAssay AID687001 (Broad Institute, 2013)
Measured potencies and affinities stand elsewhere. The source made the active and inactive calls.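 The calls were made as follows: active = signal-lowering compounds whose fitted half-maximal concentration is at or below twice the top tested dose in every run; inconclusive = runs disagree, flat 30 to 70% inhibition, or poor curve fit; inactive = the rest.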

Biological target: Protein S100-A4 (Homo sapiens) (UniProt P26447)
Assay: S100A4-myosin IIA binding inhibitor potency, dose response, biochemical, fluorescence polarization, cherry-picked hits (AID 687001);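 also: 0% = DMSO neutral control wells and -100% = TFP positive control wells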
Conditions: FP, S100A4/TAMRA-myosin IIA peptide binding; series mostly up to 11 µM; activity change, negative = inhibition: at the top concentration

Chain of Protein S100-A4 (Homo sapiens) (P26447 whole entry, looked up): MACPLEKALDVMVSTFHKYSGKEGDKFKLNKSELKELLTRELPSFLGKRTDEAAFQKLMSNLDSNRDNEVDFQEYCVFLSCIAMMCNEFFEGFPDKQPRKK

Activity change, negative = inhibition, inactive:
CC(=O)Nc1cccc(C(=O)NC2CCCc3c2cnn3-c2ccccc2F)c1 (centres undefined) -12.2% [at 5.6 µM]
COc1ccc(CN(C)C(=O)Cc2ccc(S(=O)(=O)N3CCOCC3)s2)cc1OC -3.1%
COc1ccc(NC(=O)N(C)C[C@H]2Oc3c(NC(=O)NC4CCCCC4)cccc3C(=O)N([C@H](C)CO)C[C@H]2C)cc1 0.755%
Cc1cc(C(=O)N/N=C/c2ccccn2)c2ccccc2n1 -6.09%
CO[C@H]1CN(C)C(=O)c2ccc(NC(=O)NC(C)C)cc2OC[C@@H](C)N(C(=O)NC(C)C)C[C@H]1C 2.91%
CN(C)C(=O)[C@H]1[C@H](CO)[C@H]2Cn3c(cccc3=O)[C@@H]1N2C(=O)c1ccccc1 1.74%
CCCCCCCCNC(CO)(CO)CO -3.47%
CC=Cc1ccc2n(c1=O)C[C@@H]1[C@@H](CO)[C@H](C(=O)NCc3ccc4c(c3)OCO4)[C@H]2N1C(C)=O (mixture of isomers) -3.41%
CCC(=O)N1C[C@@H]2[C@H](c3ccccc31)[C@@H](CO)N2C(=O)CC 0.177%
CN(C)C(=O)c1cccc(-c2ccc3c(c2)[C@H]2[C@H](CCN2C(=O)C2CC2)[C@@H](CO)N3)c1 2.78%
Cc1ccccc1NC(=O)C1CCN(S(=O)(=O)c2ccc3c(c2)NC(=O)C(C)S3)CC1 (centres undefined) 47.4%
O=C(NC1CCCC1)N1CCCCN2[C@@H](CO)[C@@H](c3ccc(-c4cccnc4)cc3)[C@@H]2C1 3.97%
NC1=NC(=O)C(CC(=O)c2ccc(Cl)cc2)S1 (centres undefined) 1.05%
Cc1ccc(S(=O)(=O)Nc2ccc3c(c2)C(=O)N([C@H](C)CO)C[C@@H](C)[C@@H](CN(C)C(=O)NC(C)C)OCCCC[C@@H](C)O3)cc1 4.8%
